Source: the supplement of paper PMC8975748
Counter-ions that a name gives are not always drawn. ± gives the standard deviation of the averaged measurements.

Test system: Saccharomyces cerevisiae BY4741 SeMeCo community
Assay: mean cell size (pixel area) (pixels); higher = larger cells
Conditions: 10 µM; 24 h; SM minimal medium
In short: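 A four-plasmid fluorescent Saccharomyces cerevisiae BY4741 community was tested; each plasmid complements one auxotrophy and carries a fluorescent marker. An overnight preculture at OD600 = 1.0 was diluted to OD600 = 0.3, and 70 µl was added to 384-well plates acoustically predosed with drug (final 10 µM) in SM medium for 24 h. Cells were fixed with paraformaldehyde and imaged by automated confocal microscopy, with analysis in Harmony. Mean cell pixel area per well is averaged over 3 replicates. Same SeMeCo high-content imaging drug screen: Selleck FDA-approved drugs at 10 µM, 24 h in SM medium, 384-well plates, 3 replicates.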

**Q.** How did the mean cell size turn out when `CN1C2CCCC1CC(NC(=O)c1nn(C)c3ccccc13)C2` (stereo not given) [Granisetron HCl] was run?
**A.** Its mean cell size is 11.8 ± 0.16.

**Q.** How did the mean cell size turn out when `COc1c(N2C[C@@H]3CCCN[C@@H]3C2)c(F)cc2c(=O)c(C(=O)O)cn(C3CC3)c12` [Moxifloxacin HCl] was run?
**A.** Its mean cell size is 12.3 ± 0.15.

**Q.** For `CN[C@@H]1[C@H](O[C@H]2[C@H](O[C@H]3[C@H](O)[C@@H](O)[C@H](NC(=N)N)[C@@H](O)[C@@H]3NC(=N)N)O[C@@H](C)[C@]2(O)CO)O[C@@H](CO)[C@H](O)[C@H]1O` [Dihydrostreptomycin sulfate], which mean cell size is on record?
**A.** The mean cell size was 12.2 ± 0.26.

**Q.** Which mean cell size does the source give for `CS(=O)(=O)c1ccc([C@@H](O)[C@@H](CF)NC(=O)C(Cl)Cl)cc1` [Florfenicol] here?
**A.** The mean cell size was 12.4 ± 0.26.

**Q.** `CS(=O)(=O)c1ccc([C@@H](O)[C@@H](CO)NC(=O)C(Cl)Cl)cc1` [Thiamphenicol] was tested. Which mean cell size did it give?
**A.** The mean cell size was 12.41 ± 0.061.

**Q.** With `c1ccc(C2CN3CCSC3=N2)cc1` (stereo not given) [Tetramisole HCl] as the compound, how does the mean cell size read?
**A.** The mean cell size was 11.9 ± 0.12.

**Q.** With `Cc1ccnc(NS(=O)(=O)c2ccc(N)cc2)n1` [Sulfamerazine] as the compound, how does the mean cell size read?
**A.** The mean cell size was 12.5 ± 0.16.

**Q.** Which mean cell size does the source give for `OCCOCCN1CCN(C2=Nc3ccccc3Sc3ccccc32)CC1` [Quetiapine Fumarate] here?
**A.** Its mean cell size is 12.42 ± 0.12.

**Q.** For `CC(=O)N[C@H]1[C@H]([C@H](O)[C@H](O)CO)OC(C(=O)O)=C[C@@H]1NC(=N)N` [Zanamivir], which mean cell size is on record?
**A.** Its mean cell size is 11.9 ± 0.17.

**Q.** How did the mean cell size turn out when `CC(C)NC(=N)NC(=N)Nc1ccc(Cl)cc1` [Proguanil] was run?
**A.** Its mean cell size is 12.3 ± 0.13.

**Q.** How did the mean cell size turn out when `O=C1CN(/N=C/c2ccc([N+](=O)[O-])o2)C(=O)N1` [Nitrofurantoin] was run?
**A.** Its mean cell size is 12.47 ± 0.1.

**Q.** How did the mean cell size turn out when `O=C(C1CCCCC1)N1CC(=O)N2CCc3ccccc3C2C1` (stereo not given) [Praziquantel] was run?
**A.** The mean cell size was 12.39 ± 0.1.

**Q.** `Clc1ccc(C(Cn2ccnc2)OCc2c(Cl)cccc2Cl)c(Cl)c1` (stereo not given) [Isoconazole nitrate] was tested. Which mean cell size did it give?
**A.** The mean cell size was 12.1 ± 0.18.

**Q.** How did the mean cell size turn out when `CCCCOc1cc(C(=O)OCCN(CC)CC)ccc1N` [Oxybuprocaine HCl] was run?
**A.** The mean cell size was 12.6 ± 0.3.

**Q.** Which mean cell size does the source give for `CC(NCCC(c1ccccc1)c1ccccc1)c1ccccc1` (stereo not given) [Fendiline hydrochloride] here?
**A.** Its mean cell size is 12.1 ± 0.2.

**Q.** With `CN1CC(=O)N2[C@H](c3ccc4c(c3)OCO4)c3[nH]c4ccccc4c3C[C@@H]2C1=O` [Tadalafil] as the compound, how does the mean cell size read?
**A.** Its mean cell size is 12.3 ± 0.19.

**Q.** For `CCC[C@@H]1C[C@@H](C(=O)N[C@@H]([C@H]2O[C@H](SC)[C@H](OP(=O)(O)O)[C@@H](O)[C@H]2O)[C@H](C)Cl)N(C)C1` [Clindamycin Phosphate], which mean cell size is on record?
**A.** Its mean cell size is 12 ± 0.22.

**Q.** `CC(C)c1c(C(=O)Nc2ccccc2)c(-c2ccccc2)c(-c2ccc(F)cc2)n1CC[C@@H](O)C[C@@H](O)CC(=O)O` [Atorvastatin] was tested. Which mean cell size did it give?
**A.** Its mean cell size is 11.1 ± 0.15.

**Q.** `CN(C)CCc1c[nH]c2ccc(CS(=O)(=O)N3CCCC3)cc12` [Almotriptan Malate] was tested. Which mean cell size did it give?
**A.** Its mean cell size is 12.4 ± 0.14.

**Q.** For `Cc1ccc(S(=O)(=O)NC(=O)NN2CC3CCCC3C2)cc1` (stereo not given) [Gliclazide], which mean cell size is on record?
**A.** Its mean cell size is 12.6 ± 0.2.

**Q.** With `O=c1c(-c2ccc(O)cc2)coc2c([C@@H]3O[C@H](CO)[C@@H](O)[C@H](O)[C@H]3O)c(O)ccc12` [Puerarin] as the compound, how does the mean cell size read?
**A.** Its mean cell size is 12.55 ± 0.11.

**Q.** How did the mean cell size turn out when `O=C1Cc2cc(CCN3CCN(c4nsc5ccccc45)CC3)c(Cl)cc2N1` [Ziprasidone HCl] was run?
**A.** The mean cell size was 12.2 ± 0.18.

**Q.** `CCCCCNC(=N)N/N=C/c1c[nH]c2ccc(OC)cc12` [Tegaserod Maleate] was tested. Which mean cell size did it give?
**A.** The mean cell size was 12.23 ± 0.022.

**Q.** With `CN1CCC[C@@H]1Cc1c[nH]c2ccc(CCS(=O)(=O)c3ccccc3)cc12` [Eletriptan HBr] as the compound, how does the mean cell size read?
**A.** Its mean cell size is 12.5 ± 0.44.

**Q.** Which mean cell size does the source give for `CCN(CC)CCOCCOC(=O)C1(c2ccccc2)CCCC1` [Pentoxyverine Citrate] here?
**A.** The mean cell size was 12.5 ± 0.13.

**Q.** How did the mean cell size turn out when `Cc1ccc(O)c([C@H](CCN(C(C)C)C(C)C)c2ccccc2)c1` [Tolterodine tartrate] was run?
**A.** Its mean cell size is 12.36 ± 0.069.

**Q.** With `COc1ccc(Cl)cc1C(=O)NCCc1ccc(S(=O)(=O)NC(=O)NC2CCCCC2)cc1` [Glyburide (Glibenclamide)] as the compound, how does the mean cell size read?
**A.** Its mean cell size is 12.36 ± 0.11.

**Q.** Which mean cell size does the source give for `COC(=O)Nc1nc2cc(C(=O)c3ccccc3)ccc2[nH]1` [Mebendazole] here?
**A.** Its mean cell size is 12.07 ± 0.077.

**Q.** With `Cc1nc(Nc2ccc(F)cc2)nc(N2CCc3ccccc3C2C)c1C` (stereo not given) [Revaprazan Hydrochloride] as the compound, how does the mean cell size read?
**A.** The mean cell size was 11.4 ± 0.18.

**Q.** How did the mean cell size turn out when `CC1(C)S[C@@H]2[C@H](NC(=O)Cc3ccccc3)C(=O)N2[C@H]1C(=O)O` [Benzylpenicillin potassium] was run?
**A.** The mean cell size was 12.1 ± 0.18.

**Q.** `C#C[C@]1(O)CC[C@H]2[C@@H]3CCC4=CC(=O)CC[C@@H]4[C@H]3C(=C)C[C@@]21CC` [Etonogestrel] was tested. Which mean cell size did it give?
**A.** Its mean cell size is 12.4 ± 0.14.

**Q.** `Cc1ncc([N+](=O)[O-])n1CC(O)CCl` (stereo not given) [Ornidazole] was tested. Which mean cell size did it give?
**A.** Its mean cell size is 12.5 ± 0.26.

**Q.** With `CC[C@H](C)C(=O)O[C@H]1C[C@H](O)C=C2C=C[C@H](C)[C@H](CC[C@@H](O)C[C@@H](O)CC(=O)O)[C@H]21` [Pravastatin] as the compound, how does the mean cell size read?
**A.** The mean cell size was 12.2 ± 0.19.

**Q.** `O=C(O)c1cc(O)c2c(c1)[C@H]([C@H]1c3cc(C(=O)O)cc(O)c3C(=O)c3c(O[C@@H]4O[C@H](CO)[C@@H](O)[C@H](O)[C@H]4O)cccc31)c1cccc(O[C@@H]3O[C@H](CO)[C@@H](O)[C@H](O)[C@H]3O)c1C2=O` [Sennoside A] was tested. Which mean cell size did it give?
**A.** Its mean cell size is 12.57 ± 0.12.

**Q.** With `Cc1cc(NS(=O)(=O)c2ccc(N)cc2)no1` [Sulfamethoxazole sodium] as the compound, how does the mean cell size read?
**A.** The mean cell size was 12.3 ± 0.35.

**Q.** How did the mean cell size turn out when `C#C[C@]1(O)CC[C@H]2[C@@H]3CCc4cc(OC5CCCC5)ccc4[C@H]3CC[C@@]21C` [Quinestrol] was run?
**A.** Its mean cell size is 12.4 ± 0.25.

**Q.** `CCN(Cc1ccncc1)C(=O)C(CO)c1ccccc1` (stereo not given) [Tropicamide] was tested. Which mean cell size did it give?
**A.** The mean cell size was 12.48 ± 0.099.

**Q.** With `C1N2CN3CN1CN(C2)C3` [Methenamine] as the compound, how does the mean cell size read?
**A.** The mean cell size was 12.21 ± 0.073.

**Q.** How did the mean cell size turn out when `COc1ccc(C(Cl)=C(c2ccc(OC)cc2)c2ccc(OC)cc2)cc1` [Chlorotrianisene] was run?
**A.** Its mean cell size is 12.6 ± 0.13.

**Q.** For `CC(C)(O/N=C(\C(=O)N[C@@H]1C(=O)N2C(C(=O)[O-])=C(C[n+]3ccccc3)CS[C@H]12)c1csc(N)n1)C(=O)O` [Ceftazidime], which mean cell size is on record?
**A.** The mean cell size was 12 ± 0.14.
